Laboratory results: PubChem BioAssay (NCI)
The panel holds about 83,000 compounds, 20% with a hit somewhere; the sample as a whole holds those more often.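 Treatment: one concentration, 48 hours, 96-well format. Scoring: percent growth, with anything below 10 considered active.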 Calls of active or inactive are those of the source.

How the values were obtained:
Test in all cases: NCI-60 one-dose screen, 48 h (100 = growth as untreated, 0 = no growth, -100 = all killed)
Details in all cases: 10 µM unless noted
DU-145 prostate = system: DU-145 prostate
K-562 leukemia = system: K-562 leukemia
MALME-3M melanoma = system: MALME-3M melanoma
MDA-MB-231 breast = system: MDA-MB-231 breast
RXF 393 renal = system: RXF 393 renal
SF-268 CNS = system: SF-268 CNS
SF-295 CNS = system: SF-295 CNS
SF-539 CNS = system: SF-539 CNS
UACC-257 melanoma = system: UACC-257 melanoma
M14 melanoma = system: M14 melanoma

Measured: growth

CCOC(=O)CCN(C(=O)Nc1ccccc1)C1CCCCC1
inactive: DU-145 prostate 100% | K-562 leukemia 132% | MALME-3M melanoma 113% | MDA-MB-231 breast 110% | RXF 393 renal 177% | SF-268 CNS 104% | SF-295 CNS 108% | SF-539 CNS 98.9% | UACC-257 melanoma 119% | M14 melanoma 108%

c1ccc(CO[C@H]2CO[C@H]3[C@@H]2OC[C@@H]3Oc2ccc(Nc3ncnc4ccsc34)cc2)cc1
inactive: DU-145 prostate 89% | K-562 leukemia 62.1% | MALME-3M melanoma 53.4% | MDA-MB-231 breast 71.7% | RXF 393 renal 83.1% | SF-268 CNS 78% | SF-295 CNS 63.3% | SF-539 CNS 73.1% | UACC-257 melanoma 78% | M14 melanoma 79.5%

CN(C)c1ccc(/C=N\Nc2cc(=O)[nH]c3ccc(Cl)cc23)cc1
inactive: DU-145 prostate 123% | K-562 leukemia 91.8% | MALME-3M melanoma 122% | MDA-MB-231 breast 91.5% | RXF 393 renal 105% | SF-268 CNS 99.5% | SF-295 CNS 98% | SF-539 CNS 101% | UACC-257 melanoma 98.1% | M14 melanoma 94.5%

CCc1cccc2c3c(sc12)C(c1ccc(F)cc1)C(C#N)=C(N)O3 (stereo not given)
active: RXF 393 renal 1.43% | SF-295 CNS 8.12% | SF-539 CNS 2.76%
inactive: DU-145 prostate 24.5% | K-562 leukemia 12.4% | MALME-3M melanoma 75.9% | MDA-MB-231 breast 21.1% | SF-268 CNS 54.5% | UACC-257 melanoma 74.2% | M14 melanoma 19.2%

Cc1ccc(-c2nc(N3CCN(C(=O)Nc4ccc(Cl)c(C(F)(F)F)c4)CC3)c3ccccc3n2)cc1
inactive: DU-145 prostate 86.6% | K-562 leukemia 44.9% | MALME-3M melanoma 105% | MDA-MB-231 breast 61.3% | RXF 393 renal 68% | SF-268 CNS 58.1% | SF-295 CNS 78.2% | SF-539 CNS 87% | UACC-257 melanoma 90.1% | M14 melanoma 73.8%

O=C(N/N=C/[C@@H](O)[C@H](O)[C@H](O)CO)c1ccc(NC(=O)c2cccnc2)cc1
inactive: DU-145 prostate 112% | K-562 leukemia 103% | MALME-3M melanoma 110% | MDA-MB-231 breast 102% | RXF 393 renal 109% | SF-268 CNS 98.5% | SF-295 CNS 101% | SF-539 CNS 103% | UACC-257 melanoma 100% | M14 melanoma 106%

COc1ccc(-c2cc3c4c(nc5ccccc5c4c2)CC(c2cc(OC)c(OC)c(OC)c2)O3)cc1 (stereo not given)
inactive: DU-145 prostate 35.4% | K-562 leukemia 40.9% | MALME-3M melanoma 20.8% | MDA-MB-231 breast 19.6% | SF-268 CNS 44.4% | SF-295 CNS 42% | UACC-257 melanoma 46.3% | M14 melanoma 57.5%
active: RXF 393 renal -0.548% | SF-539 CNS -16%

O=C(COc1ccc(/C=C2\Cc3ccc(Cl)cc3C2=O)cc1)Nc1nc2ccccc2s1
inactive: DU-145 prostate 115% | K-562 leukemia 86.4% | MALME-3M melanoma 132% | MDA-MB-231 breast 96% | RXF 393 renal 88.4% | SF-268 CNS 112% | SF-295 CNS 108% | SF-539 CNS 98.9% | UACC-257 melanoma 105% | M14 melanoma 103%

COc1ccc(OC)c(/C=C/C(=O)N/N=C/c2ccc(Cl)cc2)c1
active: RXF 393 renal -19.8% | SF-539 CNS -43.2% | M14 melanoma -34.4%
inactive: DU-145 prostate 14.8% | K-562 leukemia 14% | MALME-3M melanoma 54.1% | MDA-MB-231 breast 28.1% | SF-268 CNS 33.2% | SF-295 CNS 31.8% | UACC-257 melanoma 53%

O=C(CSc1nccc(Nc2ccc(S(=O)(=O)Nc3nccs3)cc2)n1)c1ccc(C(F)(F)F)cc1
inactive: DU-145 prostate 114% | K-562 leukemia 114% | MALME-3M melanoma 102% | MDA-MB-231 breast 120% | RXF 393 renal 95.5% | SF-268 CNS 110% | SF-295 CNS 96.7% | SF-539 CNS 95.7% | UACC-257 melanoma 99.3% | M14 melanoma 100%

O=c1c2cccc(F)c2sc2c(NCCCNCCO)nc3ccccc3c12
active: K-562 leukemia -20% | MDA-MB-231 breast 5.79% | M14 melanoma -58.5%
inactive: DU-145 prostate 23.7% | MALME-3M melanoma 74% | RXF 393 renal 50.8% | SF-268 CNS 41.9% | SF-295 CNS 63.7% | SF-539 CNS 41.1% | UACC-257 melanoma 85.6%

CCCCn1c(=O)c(-c2cc(-c3ccc(Cl)cc3)nc(-c3ccc(Cl)cc3)c2)cc2ccc(Cl)cc21
inactive: DU-145 prostate 108% | K-562 leukemia 97.8% | MALME-3M melanoma 98.5% | MDA-MB-231 breast 96.5% | RXF 393 renal 103% | SF-268 CNS 94.2% | SF-295 CNS 100% | SF-539 CNS 96.1% | UACC-257 melanoma 101% | M14 melanoma 107%

Cc1nn(-c2ccccc2)c(-n2ccnc2)c1/C=N/Nc1nc(-c2ccc(Cl)c(Cl)c2)cs1
inactive: K-562 leukemia 18.7% | MALME-3M melanoma 22.5% | SF-268 CNS 41.8% | SF-295 CNS 57.7% | SF-539 CNS 59.3% | UACC-257 melanoma 62.7% | M14 melanoma 45.1%
active: DU-145 prostate 2.44% | MDA-MB-231 breast 6.68% | RXF 393 renal -1.62%
